From PubChem BioAssay AID1159580 (chemical genetic matrix, 2015)
In all, about 5,500 compounds went through this assay and about 2,000 (36%) were called active. About 18% were inconclusive and are not listed. Rule as the data show it: active = normalized growth mostly below about 0.91 (no sharp cut-off); inconclusive = no clear call, values can overlap the other calls; inactive = mostly above about 0.92. Some of the results follow.

Test: chemical genetic growth profiling, strain panel (AID 1159580);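 also: tested at 20 µM; growth read once vehicle control cultures reached saturation at 30 °C; 1 = growth at the plate median or of vehicle wells; lower values mean less growth of the strain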
Details: growth OD
[1] = S. cerevisiae deletion strains, locus YDL101C, strain DUN1, active compounds read low
[2] = S. cerevisiae deletion strains, locus YHR030C, strain SLT2, active compounds read low
[3] = S. cerevisiae deletion strains, locus YJL095W, strain BCK1, active compounds read low
[4] = S. cerevisiae deletion strains, locus YOR061W, strain CKA2, active compounds read low

Measured: normalized growth

NC(=O)c1ccc[n+]([C@@H]2O[C@H](COP(=O)([O-])OP(=O)(O)OC[C@H]3O[C@@H](n4cnc5c(N)ncnc54)[C@H](OP(=O)(O)O)[C@@H]3O)[C@@H](O)[C@H]2O)c1
inactive: S. cerevisiae deletion strains, locus YAL013W, strain DEP1, active compounds read low 1.02 | S. cerevisiae deletion strains, locus YBR021W, strain FUR4, active compounds read low 1 | S. cerevisiae deletion strains, locus YBR229C, strain ROT2, active compounds read low 1.03 | S. cerevisiae deletion strains, locus YCL029C, strain bik1, active compounds read low 1 | S. cerevisiae deletion strains, locus YDL035C, strain GPR1, active compounds read low 1.06 | S. cerevisiae deletion strains, locus YDL074C, strain BRE1, active compounds read low 1.02 | [1] 1.02 | S. cerevisiae deletion strains, locus YDL134C, strain PPH21, active compounds read low 1.02 | S. cerevisiae deletion strains, locus YDL185W, strain tfp1, active compounds read low 0.994 | S. cerevisiae deletion strains, locus YDL192W, strain arf1, active compounds read low 1.01 | S. cerevisiae deletion strains, locus YDR101C, strain arx1, active compounds read low 1.01 | S. cerevisiae deletion strains, locus YDR150W, strain NUM1, active compounds read low 1.02 | S. cerevisiae deletion strains, locus YDR162C, strain NBP2, active compounds read low 1.03 | S. cerevisiae deletion strains, locus YDR318W, strain mcm21, active compounds read low 1.01 | S. cerevisiae deletion strains, locus YDR388W, active compounds read low 0.985 | S. cerevisiae deletion strains, locus YDR502C, strain sam2, active compounds read low 1.03 | S. cerevisiae deletion strains, locus YEL061C, strain CIN8, active compounds read low 1.02 | S. cerevisiae deletion strains, locus YER110C, active compounds read low 1 | S. cerevisiae deletion strains, locus YER155C, strain BEM2, active compounds read low 1 | S. cerevisiae deletion strains, locus YER167W, strain BCK2, active compounds read low 1.04 | S. cerevisiae deletion strains, locus YGL078C, strain dbp3, active compounds read low 0.995 | S. cerevisiae deletion strains, locus YGL086W, strain mad1, active compounds read low 1.04 | S. cerevisiae deletion strains, locus YGL248W, strain PDE1, active compounds read low 1.02 | S. cerevisiae deletion strains, locus YGR078C, strain PAC10, active compounds read low 1.04 | S. cerevisiae deletion strains, locus YGR135W, strain pre9, active compounds read low 1.02 | S. cerevisiae deletion strains, locus YGR229C, strain SMI1, active compounds read low 1.03 | S. cerevisiae deletion strains, locus YGR252W, strain gcn5, active compounds read low 1.03 | [2] 1.01 | S. cerevisiae deletion strains, locus YHR079C, strain IRE1 (second series), active compounds read low 1.01 | S. cerevisiae deletion strains, locus YHR094C, strain hxt1, active compounds read low 0.995 | S. cerevisiae deletion strains, locus YHR129C, strain ARP1, active compounds read low 1.02 | S. cerevisiae deletion strains, locus YHR200W, strain rpn10, active compounds read low 1 | S. cerevisiae deletion strains, locus YIL066C, strain RNR3, active compounds read low 1.03 | S. cerevisiae deletion strains, locus YIL073C, strain SPO22, active compounds read low 1.02 | S. cerevisiae deletion strains, locus YIL125W, strain kgd1, active compounds read low 0.981 | S. cerevisiae deletion strains, locus YIR030C, strain dcg1, active compounds read low 0.996 | [3] 1.03 | S. cerevisiae deletion strains, locus YJL134W, strain LCB3, active compounds read low 1.01 | S. cerevisiae deletion strains, locus YJL168C, strain set2, active compounds read low 0.996 | S. cerevisiae deletion strains, locus YJL187C, strain SWE1 (second series), active compounds read low 1.03 | S. cerevisiae deletion strains, locus YJR043C, strain POL32, active compounds read low 1.03 | S. cerevisiae deletion strains, locus YJR075W, strain HOC1, active compounds read low 1.05 | S. cerevisiae deletion strains, locus YKL009W, strain mrt4, active compounds read low 1.02 | S. cerevisiae deletion strains, locus YKL068W, active compounds read low 0.999 | S. cerevisiae deletion strains, locus YKL085W, strain MDH1 (second series), active compounds read low 0.99 | S. cerevisiae deletion strains, locus YKL085W, strain MDH1, active compounds read low 0.99 | S. cerevisiae deletion strains, locus YKL190W, strain CNB1, active compounds read low 1.01 | S. cerevisiae deletion strains, locus YKR001C, strain vps1, active compounds read low 0.996 | S. cerevisiae deletion strains, locus YLR039C, strain RIC1, active compounds read low 1.04 | S. cerevisiae deletion strains, locus YLR058C, strain SHM2, active compounds read low 1.02 | S. cerevisiae deletion strains, locus YLR102C, strain apc9, active compounds read low 0.99 | S. cerevisiae deletion strains, locus YLR262C, strain YPT6, active compounds read low 1.08 | S. cerevisiae deletion strains, locus YLR268W, strain sec22, active compounds read low 0.949 | S. cerevisiae deletion strains, locus YLR330W, strain CHS5, active compounds read low 1.01 | S. cerevisiae deletion strains, locus YLR342W, strain FKS1 (second series), active compounds read low 1.04 | S. cerevisiae deletion strains, locus YLR371W, strain rom2, active compounds read low 0.987 | S. cerevisiae deletion strains, locus YLR418C, strain cdc73, active compounds read low 1.04 | S. cerevisiae deletion strains, locus YML016C, strain PPZ1, active compounds read low 1.02 | S. cerevisiae deletion strains, locus YML032C, strain rad52, active compounds read low 0.979 | S. cerevisiae deletion strains, locus YML124C, strain tub3, active compounds read low 0.991 | S. cerevisiae deletion strains, locus YMR078C, strain ctf18, active compounds read low 0.995 | S. cerevisiae deletion strains, locus YMR223W, strain ubp8, active compounds read low 1.04 | S. cerevisiae deletion strains, locus YMR263W, strain SAP30, active compounds read low 1.04 | S. cerevisiae deletion strains, locus YMR307W, strain GAS1, active compounds read low 1.07 | S. cerevisiae deletion strains, locus YNL067W, strain RPL9B, active compounds read low 1.04 | S. cerevisiae deletion strains, locus YNL128W, strain TEP1, active compounds read low 1.05 | S. cerevisiae deletion strains, locus YNL153C, strain GIM3, active compounds read low 1.02 | S. cerevisiae deletion strains, locus YNL233W, strain BNI4, active compounds read low 1.03 | S. cerevisiae deletion strains, locus YNL250W, strain rad50, active compounds read low 0.995 | S. cerevisiae deletion strains, locus YNL271C, strain bni1, active compounds read low 0.993 | S. cerevisiae deletion strains, locus YNL298W, strain CLA4, active compounds read low 0.989 | S. cerevisiae deletion strains, locus YNL307C, strain MCK1, active compounds read low 1.01 | S. cerevisiae deletion strains, locus YNL322C, strain KRE1, active compounds read low 1.01 | S. cerevisiae deletion strains, locus YNR052C, strain pop2, active compounds read low 0.991 | S. cerevisiae deletion strains, locus YOL006C, strain TOP1, active compounds read low 1.03 | S. cerevisiae deletion strains, locus YOL012C, strain htz1 0.919 | S. cerevisiae deletion strains, locus YOL147C, strain pex11, active compounds read low 0.995 | [4] 1.02 | S. cerevisiae deletion strains, locus YOR069W, strain VPS5, active compounds read low 1.01 | S. cerevisiae deletion strains, locus YOR136W, strain idh2, active compounds read low 1.01 | S. cerevisiae deletion strains, locus YOR144C, strain elg1, active compounds read low 0.984 | S. cerevisiae deletion strains, locus YOR184W, strain ser1, active compounds read low 1.02 | S. cerevisiae deletion strains, locus YOR316C, strain cot1, active compounds read low 0.997 | S. cerevisiae deletion strains, locus YPL055C, strain LGE1, active compounds read low 1.05 | S. cerevisiae deletion strains, locus YPL241C, strain CIN2, active compounds read low 1.02 | S. cerevisiae deletion strains, locus YPR119W, strain clb2, active compounds read low 0.986 | S. cerevisiae deletion strains, locus YPR141C, strain kar3, active compounds read low 0.978 | S. cerevisiae deletion strains, locus YPR163C, strain tif3, active compounds read low 0.997 | S. cerevisiae deletion strains, locus YPR167C, strain met16, active compounds read low 0.99 | S. cerevisiae deletion strains, strain wtn01, active compounds read low 1 | S. cerevisiae strains, strain wild type, active compounds read low 1.03

C/C(Cc1nnn(-c2cc(C)on2)n1)=N/OC(=O)Nc1ccc(Cl)cc1
active: [2] 0.733 | S. cerevisiae deletion strains, locus YJR066W, strain TOR1 (second series), active compounds read low 0.6 | S. cerevisiae deletion strains, locus YLR113W, strain HOG1, active compounds read low 0.826
inactive: S. cerevisiae deletion strains, locus YAR019C, strain CDC15, active compounds read low 0.989 | S. cerevisiae deletion strains, locus YBL105C, strain PKC1, active compounds read low 0.978 | S. cerevisiae deletion strains, locus YBR135W, strain CKS1, active compounds read low 0.988 | S. cerevisiae deletion strains, locus YBR136W, strain MEC1, active compounds read low 0.985 | S. cerevisiae deletion strains, locus YBR160W, strain CDC28, active compounds read low 0.993 | S. cerevisiae deletion strains, locus YDL017W, strain CDC7, active compounds read low 0.974 | S. cerevisiae deletion strains, locus YDL028C, strain MPS1, active compounds read low 0.989 | [1] 1 | S. cerevisiae deletion strains, locus YDL108W, strain KIN28, active compounds read low 0.982 | S. cerevisiae deletion strains, locus YDL132W, strain cdc53, active compounds read low 0.975 | S. cerevisiae deletion strains, locus YDL214C, strain PRR2, active compounds read low 0.956 | S. cerevisiae deletion strains, locus YDR052C, strain DBF4, active compounds read low 0.988 | S. cerevisiae deletion strains, locus YDR054C, strain cdc34, active compounds read low 0.975 | S. cerevisiae deletion strains, locus YDR226W, strain ADK1, active compounds read low 0.97 | S. cerevisiae deletion strains, locus YDR477W, strain SNF1, active compounds read low 0.899 | S. cerevisiae deletion strains, locus YER123W, strain YCK3, active compounds read low 0.954 | S. cerevisiae deletion strains, locus YER133W, strain GLC7, active compounds read low 0.95 | S. cerevisiae deletion strains, locus YFL009W, strain cdc4, active compounds read low 0.98 | S. cerevisiae deletion strains, locus YFL029C, strain CAK1, active compounds read low 0.992 | S. cerevisiae deletion strains, locus YFR003C, strain YPI1, active compounds read low 0.979 | S. cerevisiae deletion strains, locus YFR019W, strain FAB1, active compounds read low 0.989 | S. cerevisiae deletion strains, locus YFR028C, strain CDC14, active compounds read low 0.975 | S. cerevisiae deletion strains, locus YGR040W, strain KSS1, active compounds read low 0.941 | S. cerevisiae deletion strains, locus YGR052W, strain FMP48, active compounds read low 0.971 | S. cerevisiae deletion strains, locus YGR092W, strain DBF2, active compounds read low 0.877 | S. cerevisiae deletion strains, locus YHR079C, strain IRE1, active compounds read low 0.754 | S. cerevisiae deletion strains, locus YHR082C, strain KSP1, active compounds read low 1.05 | S. cerevisiae deletion strains, locus YHR205W, strain SCH9, active compounds read low 0.787 | S. cerevisiae deletion strains, locus YIL147C, strain SLN1, active compounds read low 0.973 | [3] 0.793 | S. cerevisiae deletion strains, locus YJL128C, strain PBS2, active compounds read low 0.921 | S. cerevisiae deletion strains, locus YJL157C, strain FAR1, active compounds read low 0.956 | S. cerevisiae deletion strains, locus YJR016C, strain ILV3, active compounds read low 0.977 | S. cerevisiae deletion strains, locus YJR066W, strain TOR1, active compounds read low 0.992 | S. cerevisiae deletion strains, locus YKL048C, strain ELM1, active compounds read low 0.994 | S. cerevisiae deletion strains, locus YKL067W, strain YNK1, active compounds read low 0.946 | S. cerevisiae deletion strains, locus YKL101W, strain HSL1, active compounds read low 0.929 | S. cerevisiae deletion strains, locus YKL193C, strain SDS22, active compounds read low 0.977 | S. cerevisiae deletion strains, locus YKL203C, strain TOR2, active compounds read low 1.03 | S. cerevisiae deletion strains, locus YLR133W, strain CKI1, active compounds read low 0.96 | S. cerevisiae deletion strains, locus YLR403W, strain SFP1, active compounds read low 0.933 | S. cerevisiae deletion strains, locus YML070W, strain DAK1, active compounds read low 0.944 | S. cerevisiae deletion strains, locus YMR001C, strain CDC5, active compounds read low 0.983 | S. cerevisiae deletion strains, locus YMR205C, strain PFK2 (second series), active compounds read low 0.936 | S. cerevisiae deletion strains, locus YMR277W, strain FCP1, active compounds read low 0.978 | S. cerevisiae deletion strains, locus YNL006W, strain LST8, active compounds read low 0.98 | S. cerevisiae deletion strains, locus YNL020C, strain ARK1, active compounds read low 0.923 | S. cerevisiae deletion strains, locus YNL161W, strain CBK1, active compounds read low 0.973 | S. cerevisiae deletion strains, locus YNL183C, strain NPR1, active compounds read low 0.977 | S. cerevisiae deletion strains, locus YNL207W, strain RIO2, active compounds read low 0.981 | S. cerevisiae deletion strains, locus YNL222W, strain SSU72, active compounds read low 0.993 | S. cerevisiae deletion strains, locus YNL307C, strain MCK1 (second series), active compounds read low 0.907 | S. cerevisiae deletion strains, locus YOL078W, strain AVO1, active compounds read low 0.986 | S. cerevisiae deletion strains, locus YOL136C, strain PFK27, active compounds read low 0.946 | [4] 0.988 | S. cerevisiae deletion strains, locus YOR119C, strain RIO1, active compounds read low 1.01 | S. cerevisiae deletion strains, locus YOR231W, strain MKK1, active compounds read low 0.954 | S. cerevisiae deletion strains, locus YOR329C, strain SCD5, active compounds read low 0.982 | S. cerevisiae deletion strains, locus YPL031C, strain PHO85, active compounds read low 0.924 | S. cerevisiae deletion strains, locus YPL153C, strain RAD53, active compounds read low 0.953 | S. cerevisiae deletion strains, locus YPL204W, strain HRR25, active compounds read low 0.954 | S. cerevisiae deletion strains, locus YPL209C, strain IPL1, active compounds read low 0.985 | S. cerevisiae deletion strains, locus YPL256C, strain CLN2, active compounds read low 0.86 | S. cerevisiae deletion strains, locus YPR025C, strain CCL1, active compounds read low 0.991 | S. cerevisiae deletion strains, locus YPR106W, strain ISR1, active compounds read low 0.98 | S. cerevisiae deletion strains, locus YPR111W, strain DBF20, active compounds read low 0.975 | S. cerevisiae deletion strains, strain NNK1, active compounds read low 0.967 | S. cerevisiae deletion strains, strain TSCII, active compounds read low 0.98
